Screens as filed in PubChem.
Hits are enriched below; roughly 15% of the tested compounds scored in any of these assays.
RORg inh – inhibitors of mouse ROR gamma transcriptional activity; Potency, µM (series often up to 53.6 µM), inactives show at the highest dose activity change, negative = inhibition, hits mostly inhibitors; Drosophila S2 Gal4-RORgamma UAS-luciferase reporter, 20 h; P51450; actives 5.4% (n = 310,000); further: nearly all actives have a fitted effect of over 60% in size
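Using a luciferase readout, inhibitors were identified by reduced reporter activity in Drosophila cells coexpressing a copper-inducible Gal4–ROR gamma fusion and UAS-driven Photinus luciferase, incubated 20 hr after 700 uM copper sulfate.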
TDP1 cell noCPT – qHTS for Inhibitors of human tyrosyl-DNA phosphodiesterase 1 (TDP1): qHTS in cells in absence of CPT; DT40 Tdp1-/- hTDP1 cells, no CPT, ATP luminescence, 48 h; Potency, µM (doses to about 46.2 µM), for inactives: at the highest dose activity change, negative = growth inhibition, usual class: inhibitors; actives 15% (n = 420,000); further: nearly all actives have a fitted effect of over 55% in size
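Chicken DT40 Tdp1-/- cells stably complemented with human TDP1 were seeded at 400 cells/well with DMSO in place of 20 nM camptothecin. After compound pinning, cells grew at least 48 hr at 37 °C; viability read by CellTiter-Glo luminescence.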
ELG1 DNA repair – blocks ELG1-dependent DNA repair in HEK293T cells; HEK293T ELG1-luciferase reporter, luminescence, 16 h; DNA damage induced by 5-fluorouridine; Potency, µM (top dose mostly 46.1 µM), without a hit: top-dose activity change, negative = inhibition, usual class: inhibitors; actives 2.3% (n = 330,000); AID 504467; further: nearly all actives have a fitted effect of over 55% in size
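Reporter activity after DNA damage by 5-fluorouridine is monitored. Compound-treated cells incubate 16 hr at 37 °C, then ONE-Glo is added for 30 min before luminescence reading.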
DT40 TDP1 CPT – growth inhibition of DT40 Tdp1-/-;hTDP1 cells with camptothecin (screen for TDP1 inhibitors); AID 686979; Potency, µM (titrated, usually from 46.2 µM), without a hit: at the highest dose activity change, negative = growth inhibition, hits mostly inhibitors; actives 12% (n = 420,000); chicken DT40 Tdp1-/-;hTDP1 cells + 20 nM CPT, ATP luminescence, 48 h; further: nearly all actives have a fitted effect of over 55% in size
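Cell growth measured by CellTiter-Glo luminescence after a minimum 48 h, 37 C compound exposure with 20 nM CPT in Tdp1-knockout DT40 cells stably expressing hTDP1, seeded 400/well; qHTS titration format.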
Gal4-VP16 FLuc – counter-screen for ROR gamma inhibitors: Gal4-VP16 reporter; Drosophila S2 Gal4-VP16 UAS-luciferase, luminescence, 20 h; Potency, µM (titrated, usually from 53.6 µM), inactives show top-dose activity, negative = inhibition, usual class: inhibitors; actives 3.5% (n = 310,000);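 further: Gal4-VP16 expression switched on by copper sulfate through the metallothionein promoter; nearly all actives have a fitted effect of over 50% in size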
ALOX12 inh – inhibitors of human 12S-lipoxygenase ALOX12. P18054. purified 12hLO, xylenol orange hydroperoxide absorbance. Potency, µM (titrated, usually from 108 µM), without a hit: top-dose activity change, negative = inhibition, actives largely listed as inhibitors. actives 1.1% (n = 580,000). AID 1671190
Target sequence (P18054 whole entry, looked up): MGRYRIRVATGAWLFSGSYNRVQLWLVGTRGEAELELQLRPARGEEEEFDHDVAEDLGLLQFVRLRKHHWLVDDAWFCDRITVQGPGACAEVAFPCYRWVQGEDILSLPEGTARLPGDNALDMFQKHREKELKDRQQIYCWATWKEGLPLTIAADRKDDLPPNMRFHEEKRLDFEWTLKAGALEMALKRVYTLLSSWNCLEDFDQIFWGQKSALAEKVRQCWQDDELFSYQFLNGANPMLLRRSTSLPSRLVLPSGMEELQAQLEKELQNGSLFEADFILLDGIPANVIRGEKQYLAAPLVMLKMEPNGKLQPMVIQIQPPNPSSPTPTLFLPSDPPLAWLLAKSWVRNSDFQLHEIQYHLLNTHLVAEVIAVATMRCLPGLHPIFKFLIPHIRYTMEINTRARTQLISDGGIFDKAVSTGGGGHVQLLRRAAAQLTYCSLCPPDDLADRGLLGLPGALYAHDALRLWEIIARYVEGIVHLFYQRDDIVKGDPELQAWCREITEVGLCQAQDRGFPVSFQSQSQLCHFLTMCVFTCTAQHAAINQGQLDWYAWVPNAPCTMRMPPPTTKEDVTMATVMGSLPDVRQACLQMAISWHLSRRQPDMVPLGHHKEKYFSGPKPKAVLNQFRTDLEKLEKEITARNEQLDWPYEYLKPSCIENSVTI
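Purified human 12hLO at 150 nM in 25 mM Hepes, 0.01% Triton X-100, pH 7.0, preincubated 15 min at room temperature with compound. Reaction started with 40 uM arachidonic acid, 30 min at room temperature. Hydroperoxide measured by Fe-xylenol orange, 573/405 nm absorbance ratio.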
* hit, by the source's call; ? = inconclusive; · = no result shown; [ ] = another dose, or the depositor's remark. The call rests on the fitted dose curve; in most records, active means well fitted curve in the direction sought with a large enough effect; inconclusive means small, poorly fitted or top-dose-only effect, or another doubt; inactive means no such curve, though single readings can be large; an effect the other way counts as inactive or inconclusive. On the % scale 0 is the no-effect control and ±100 the full control effect; potency means the concentration at half of the fitted maximal effect.

SMILES | RORg inh | TDP1 cell noCPT | ELG1 DNA repair | DT40 TDP1 CPT | Gal4-VP16 FLuc | ALOX12 inh
COc1ccc(C(C(=O)NC(C)(C)C)n2c(=O)c(-c3ccco3)nc3ccccc32)cc1 (configuration not stated) | · | 23.1µM* | · | ? | · | 25.1µM*
CN(C)c1ccc(N=Nc2ccccc2C(=O)OCC(=O)N(C)c2ccccc2)cc1 | ? | ? | 13µM* | 20.6µM* | -19.4% | -0.7%
O=C(Cc1ccc(Cl)cc1)Nc1ccc(-c2cc3ccccc3oc2=O)c(Cl)c1 | 45.2% | 2.91µM* | ? | 5.17µM* | 2.0% | -7.9%
COc1ccc(N2CCN(C(=O)c3sc4ncn(CC(=O)N5CCCCC5C)c(=O)c4c3C)CC2)cc1 (configuration not stated) | 43.0% | -23.9% | ? | ? | 22.4µM* | 0.6%
Cc1ccc(NC(=O)c2cn(CCC#N)nc2-c2cccs2)c([N+](=O)[O-])c1 | ? | 11.6µM* | ? | ? | -1.5% | -7.9%
COc1cc(NC(=O)c2ccco2)c(OC)cc1NC(=O)CSc1ncc(-c2ccc(F)cc2)[nH]1 | -0.5% | 25.9µM* | ? | ? | -13.5% | 8.0%
CCCn1c(NC(=O)c2oc3ccccc3c2CSC)nc2ccccc21 | · | · | · | · | · | -14.8%
CCC(=O)c1ccc(OCC(O)Cn2c(C)nc3ccccc32)cc1 (configuration not stated) | ? | 18.4µM* | ? | 18.4µM* | 7.94µM* | ?
COc1ccc(-c2cc(N3CCN(C(=O)c4cccc(OC)c4OC)CC3)n[nH]2)cc1 | · | · | · | · | · | 27.2%
CC(c1cccs1)N(Cc1ccco1)C(=S)Nc1ccc(F)c(Cl)c1 (configuration not stated) | ? | 19.9% | ? | 2.3% | ? | -8.9%
C=CCNC(=S)Nc1ccc(C)c(S(=O)(=O)N2CCCCC2)c1 | 11.2µM* | -10.0% | -13.5% | -23.9% | -1.5% | -20.5%
CCN1CCCc2cc(CN(CCN3CCOCC3)C(=S)Nc3ccccc3OC)ccc21 | 10µM* | 16.4µM* | ? | ? | -13.9% | -10.7%
COc1cccc(/C=C2\SC(=S)N(N3CCOCC3)C2=O)c1OC | 26.0% | -9.4% | ? | 3.4% | -2.7% | -17.8%
CCOCCn1c(SCc2ccc(Cl)cc2)nc2c1c(=O)[nH]c(=O)n2C | · | · | · | · | · | 5.1%
CCNC(=O)C1CCN(C(=O)N2CC3CC(C2)[C@H]2CCCC(=O)N2C3)CC1 (some centres not stated) | · | · | · | · | · | 10.7%
CC(=O)N[C@@H](C)c1nc2ccccc2n1CCCN1CCN(c2nc(-c3ccc(C)cc3)cs2)CC1 | ? | 1.03µM* | ? | 1.03µM* | -10.9% | -1.1%
CC(=O)C12CC3CC(C1)CC(C(C)=O)(C3)C2 | · | · | · | · | · | -64.1%
CN1CCN([C@H]2CCN(Cc3cccs3)C[C@H]2CCC(=O)O)CC1 | · | · | · | · | · | 32.4%
Cc1ccc([N+](=O)[O-])cc1S(=O)(=O)N1CCNCC1 | 2.9% | ? | 7.6% | ? | 3.0% | 2.5%
COc1cccc(-c2cccc(NC(=O)C3CCN(Cc4cccc(C)n4)CC3)c2)c1 | ? | -6.5% | 2.3% | -18.0% | ? | 19.2%
O=C(NNC(=O)c1ccc(Cl)cc1Cl)Nc1ccccc1 | 36.9% | -5.3% | 0.2% | -0.8% | 14.0% | -12.6%
C/C(=N\NC(=O)c1cc(Br)ccc1O)c1cccs1 | 10µM* | -23.9% | ? | ? | ? | -3.8%
COc1cc(-c2noc(C)c2-c2ccc3[nH]ccc3c2)cc(OC)c1OC | ? | 1.84µM* | ? | 1.46µM* | 12.0% | ·
COc1ccc(C2/C=C\CN(C(=O)C3CC3)C(C)C(=O)N2Cc2ccc(F)cc2)cc1 (configuration not stated) | 41.2% | · | · | · | 9.9% | ·
Cc1cccc(/N=C/c2c(O)n(Cc3ccc4c(c3)OCO4)c(=O)c3ccccc23)n1 | 2.9% | -18.1% | -17.0% | 0.5% | -10.3% | 6.5%
SMILES | RORg inh | TDP1 cell noCPT | ELG1 DNA repair | DT40 TDP1 CPT | Gal4-VP16 FLuc | ALOX12 inh
COc1ccc(C[C@H]2CN3C(=NC[C@H]3C)N2CCNC(=O)c2ccc(C)c(Br)c2)cc1 | -25.6% | 5.8µM* | 3.6% | 6.51µM* | 2.8% | -25.0%
CC(C)(C)c1cc2cc(C#N)ccc2[nH]1 | · | · | · | · | · | -61.2%
Cc1ccc(Nc2nc3ccccc3nc2NS(=O)(=O)c2cccs2)cc1Cl | · | · | · | · | · | -2.2%
CCOC(=O)CSc1nc2ccccc2c(=O)n1CCc1ccc(OC)c(OC)c1 | · | 11.6µM* | · | 13µM* | · | ?
C=C1C(=O)[C@]23C[C@H]1CCC2[C@]1(C)CCC[C@@](C)(C(=O)O)C1C[C@@H]3O (some centres not stated) | · | 1.64µM* | · | 1.46µM* | · | -2.3%
CCCc1nc2c(-c3ccc(OC)cc3)c(C)[nH]n2c(=O)c1Cl | · | · | · | · | · | 6.2%
O=C(NC(=S)NCc1nc2ccccc2[nH]1)c1ccc(F)cc1 | -30.1% | ? | ? | -8.9% | 6.6% | -27.5%
COc1cc(C(=O)NCCNc2nc3ccc(C)cc3cc2C#N)cc(OC)c1OC | -20.8% | ? | 14.6µM* | -14.3% | -5.5% | ?
O=C(CCl)Nc1cc(-c2ccccc2)nn1-c1ccccc1 | 14.1µM* | 3.26µM* | ? | 5.17µM* | ? | ?
COc1ccccc1-c1oc2ccccc2c(=O)c1OC | -19.5% | ? | · | 6.68µM* | -2.0% | ·
Cc1nc2cc(F)cc(C(=O)NCCCN(C)C(C)C)c2nc1C | · | · | · | · | · | -8.8%
COc1ccc(CCNC(=O)c2[nH]c(C)c(C(C)=O)c2C)cc1 | -20.3% | -17.2% | -17.4% | -16.1% | 13.0% | 0.0%
O=C(c1coc2ccccc12)N1CCN(Cc2cnc[nH]2)CC(O)C1 (configuration not stated) | · | · | · | · | · | 92.5%
O=C1NC(=O)/C(=C/c2ccc(N3CCOCC3)o2)N1 | 0.9% | -3.5% | ? | -2.3% | -7.6% | ?
O=C(Nc1nc(-c2ccccn2)cs1)c1ccc(F)c(S(=O)(=O)N2CCOCC2)c1 | · | 0.581µM* | 7.8% | 1.46µM* | · | -19.6%
CCOc1ccc(NC(=O)NC(C)c2c(-n3cccc3)sc(C)c2C)cc1 (configuration not stated) | · | ? | · | ? | · | 0.0%
CC(C)c1ccc(NS(=O)(=O)c2ccc3nc(-c4ccccc4)[nH]c3c2)cc1 | · | ? | · | 14.6µM* | · | 3.2%
CCn1c(SCC(=O)NCc2ccco2)nnc1C1CCCC1 | · | 21.4% | -3.9% | 7.1% | · | 0.0%
O=C(Nc1ccc(Cl)c([N+](=O)[O-])c1)c1ccc(NCCCN2CCOCC2)c([N+](=O)[O-])c1 | 5.01µM* | 2.31µM* | -2.6% | 2.31µM* | ? | -1.7%
